# Measured values taken from ChEMBL document CHEMBL4808148, “HDAC6 screening dataset using tau-based substrate in an enzymatic assay yields selective inhibitors and activators” (2021).
# Screen size: about 5,600 compounds; about 390 (7%) showed an effect of 50% or more. The sample as a whole holds a higher share of strong results than the screen did.
# Target: T1, Protein deacetylase HDAC6 (Homo sapiens) (UniProt Q9UBN7)
# T1 sequence (whole entry): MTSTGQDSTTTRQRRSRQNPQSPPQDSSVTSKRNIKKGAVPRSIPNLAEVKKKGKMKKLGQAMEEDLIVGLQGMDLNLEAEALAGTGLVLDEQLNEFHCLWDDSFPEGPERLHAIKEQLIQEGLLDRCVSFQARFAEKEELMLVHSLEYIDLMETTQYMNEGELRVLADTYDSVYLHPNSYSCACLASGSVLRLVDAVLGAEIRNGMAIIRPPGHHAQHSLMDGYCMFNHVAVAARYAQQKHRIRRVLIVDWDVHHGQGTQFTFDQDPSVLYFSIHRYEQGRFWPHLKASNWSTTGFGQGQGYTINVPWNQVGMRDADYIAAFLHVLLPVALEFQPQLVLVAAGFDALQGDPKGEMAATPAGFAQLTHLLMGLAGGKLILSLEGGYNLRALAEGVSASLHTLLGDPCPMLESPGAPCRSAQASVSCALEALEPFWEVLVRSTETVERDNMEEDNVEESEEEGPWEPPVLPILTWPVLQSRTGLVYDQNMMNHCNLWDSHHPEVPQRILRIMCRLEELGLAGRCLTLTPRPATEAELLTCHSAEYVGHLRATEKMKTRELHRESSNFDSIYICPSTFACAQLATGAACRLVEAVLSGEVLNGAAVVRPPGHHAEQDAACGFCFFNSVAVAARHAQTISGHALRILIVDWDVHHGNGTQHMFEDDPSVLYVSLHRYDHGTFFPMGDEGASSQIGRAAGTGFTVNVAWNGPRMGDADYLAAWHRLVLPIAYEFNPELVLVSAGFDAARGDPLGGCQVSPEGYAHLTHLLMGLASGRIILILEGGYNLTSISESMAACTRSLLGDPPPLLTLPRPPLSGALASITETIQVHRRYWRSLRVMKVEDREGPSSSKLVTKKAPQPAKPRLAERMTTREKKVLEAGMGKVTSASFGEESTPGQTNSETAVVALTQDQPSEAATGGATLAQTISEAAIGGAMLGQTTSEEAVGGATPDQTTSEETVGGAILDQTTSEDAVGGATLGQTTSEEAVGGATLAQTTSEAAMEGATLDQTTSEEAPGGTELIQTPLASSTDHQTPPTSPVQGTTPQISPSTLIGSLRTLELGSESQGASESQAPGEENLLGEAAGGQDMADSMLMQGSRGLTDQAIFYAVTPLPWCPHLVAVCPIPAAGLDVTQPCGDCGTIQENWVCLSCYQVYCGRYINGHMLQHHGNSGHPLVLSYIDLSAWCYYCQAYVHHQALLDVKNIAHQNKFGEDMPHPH
# Details: at 10 µM
row,SMILES,inhibition [%]
1,CC(C(=O)O)c1ccc2c(c1)CC(=O)c1ccccc1S2 (stereo unspecified),-3.14
2,O=C(O)[C@@H]1C[C@@H](O)CN1,16.1
3,CN[C@@H]1[C@H](OC2[C@H](O[C@H]3[C@H](O)[C@@H](O)[C@H](N=C(N)N)[C@@H](O)[C@@H]3N=C(N)N)O[C@@H](C)[C@]2(O)C=O)O[C@@H](CO)[C@H](O)[C@H]1O (stereo partly specified),17.6
4,Cc1cc2nc3ccc(N(C)C)cc3[s+]c2cc1N,60.9
5,CN1c2cc3c(cc2N=C(c2ccc(C(=O)O)cc2)c2ccccc21)C(C)(C)CCC3(C)C,27.7
6,COc1cc2ncnc(Nc3ccc(Oc4ccccc4)cc3)c2cc1OC,1.72
7,CCCc1ncc(C[n+]2ccccc2C)c(N)n1,-5.17
8,CC(O)CCCCn1c(=O)c2c(ncn2C)n(C)c1=O (stereo unspecified),14.8
9,Cc1ccc(NC(=O)c2ccc(CN3CCN(C)CC3)cc2)cc1Nc1nc(-c2cccnc2)cs1,89.4
10,COc1ccc(Nc2nccc(NCCO)n2)cc1,37.2
11,CCC(CC)(NC(=O)C(C)C)C(=O)N[C@@H](CCCNC(=N)N)C(=O)NC1(C(=O)NC(c2ccc(F)cc2)c2ccc(F)cc2)CCCC1,22
12,COc1ccc(-c2coc3cc(O)cc(O)c3c2=O)cc1,100
13,CO[C@@H]1COCC[C@@H]1N[C@@H]1CC[C@@](C(=O)N2CCc3ncc(C(F)(F)F)cc3C2)(C(C)C)C1,41.3
14,CC#CCC(C)[C@H](O)/C=C/[C@@H]1[C@H]2C/C(=C/CCCC(=O)O)C[C@H]2C[C@H]1O (stereo partly specified),-9.51
15,CCCCCCCCCCCCCCCCCCO,10.8
16,CC(C)(C)c1ccc(/C=C/C(=O)Nc2ccc3c(c2)OCCO3)cc1,-7.4
17,Cn1cc(C(=O)OCC2CCN(CCNS(C)(=O)=O)CC2)c2ccccc21,-8.82
18,COC1=C2C[C@@H](C)C[C@H](OC)[C@H](O)[C@@H](C)/C=C(\C)[C@H](OC(N)=O)[C@@H](OC)/C=C\C=C(/C)C(=O)NC(=CC1=O)C2=O,19.3
19,CN1CCC(COc2cnc(-c3cccc(Cn4nc(-c5cccc(C#N)c5)ccc4=O)c3)nc2)CC1,17.5
20,COc1ccncc1C(=O)NC(=O)Nc1ccc(-c2ccccc2)c(C(F)(F)F)c1,9.55
21,CC(=O)c1ccc2c(c1)N(CCCN1CCC(CCO)CC1)c1ccccc1S2,76.9
22,CC(C)(C)c1cc(NC(=O)Nc2ccc(-c3cn4c(n3)sc3cc(OCCN5CCOCC5)ccc34)cc2)no1,1.57

row,SMILES,inhibition [%]
1,CCCCC1(COC(=O)CCC(=O)O)C(=O)N(c2ccccc2)N(c2ccccc2)C1=O,37.6
2,COc1cc(C(=O)NC2CCN(C)CC2)c(F)cc1Nc1ncc2c(n1)N(C1CCCC1)CC(F)(F)C(=O)N2C,2.87
3,COc1ccc(-c2nc3cc(C4=NNC(=O)CC4C)ccc3[nH]2)cc1 (stereo unspecified),87.1
4,O=C(c1ccc(/C=C/c2n[nH]c3ccccc23)cc1)N1CCNCC1,94.8
5,CC(C)C[C@H](NC(=O)[C@@H](Cc1c[nH]c2ccccc12)NC(=O)[C@H](Cc1ccc(O)cc1)NC(=O)[C@H](CO)NC(=O)[C@H](Cc1c[nH]c2ccccc12)NC(=O)[C@H](Cc1c[nH]cn1)NC(=O)[C@@H]1CCC(=O)N1)C(=O)N[C@@H](CCCNC(=N)N)C(=O)N1CCC[C@H]1C(=O)NCC(N)=O,-2.71
6,CC(C)(C)c1cc(C(=O)/C=C/c2ccc(C(=O)O)cc2)cc(C(C)(C)C)c1,35.2
7,CCC(C)(C)c1ccc(CC(C)CN2C[C@@H](C)O[C@@H](C)C2)cc1 (stereo partly specified),-1.12
8,C#C[C@]1(OC(C)=O)CC[C@H]2[C@@H]3CCC4=C/C(=N/O)CC[C@@H]4[C@H]3CC[C@@]21CC,102
9,N#C[C@@H]1CCCN1C(=O)CNC12CC3CC(CC(O)(C3)C1)C2,-7.44
10,CCCCN1CCCC1CNC(=O)c1cc(C#N)c2ccccc2c1OC (stereo unspecified),6.77
11,CN1CCN(CCCN2c3ccccc3Sc3ccc(S(=O)(=O)N(C)C)cc32)CC1,-2.89
12,Cn1ccnc1S,-0.6
13,Cc1csc(S(=O)(=O)N(CC(C)C)c2cc3c(cc2OCc2ccc(C(=O)O)cc2)CCC3)n1,1.78
14,O=C(O)CCc1cc(I)c(Oc2ccc(O)cc2)c(I)c1,-9.91
15,CC(=O)O[C@H]1CC[C@@]2(C)C(=CC[C@@H]3[C@@H]2CC[C@]2(C)C(c4cccnc4)=CC[C@@H]32)C1,15.8
16,O=C1Cc2c([nH]c3ccc(Br)cc23)-c2ncccc2N1,84.9
17,CC(C)[C@H]1c2ccc(F)cc2CC[C@@]1(CCN(C)CCCc1nc2ccccc2[nH]1)OC(=O)C1CC1,15.1
18,CC1(C)CN2C(CS/C(=N\C3CCCCC3)NC3CCCCC3)=CSC2=N1,12.2
19,O=C(O)c1cc(O)c2c(c1)[C@@H]([C@H]1c3cc(C(=O)O)cc(O)c3C(=O)c3c(O[C@H]4O[C@H](CO)[C@@H](O)[C@H](O)[C@H]4O)cccc31)c1cccc(O[C@H]3O[C@H](CO)[C@@H](O)[C@H](O)[C@H]3O)c1C2=O,17.7
20,C[N+](C)(C)CC[N+]1(C)Cc2c(Cl)c(Cl)c(Cl)c(Cl)c2C1,10.9
21,COc1ccc(C(=O)Nc2sc3c(c2C(N)=O)CCCC3)cc1OC,31.6
22,C#Cc1cnc2nc(O)n(C(CC)CC)c2n1,-6.31

row,SMILES,inhibition [%]
1,Fc1ccc(-c2nc3n(c2-c2ccncc2)CCS3)cc1,-4.98
2,CCOc1ccc(C(=O)OCCN(CC)CC)cc1,4.93
3,CN(C)c1ccc2c(c1)Sc1cc(N(C)C)ccc1N2,66.8
4,[O-][S+](c1ccccc1)c1ccc2nnnn2n1 (stereo unspecified),-5.95
5,Cc1c(F)cc(C(=O)NC2CC2)cc1-c1ccc(C(=O)NCC(C)(C)C)cn1,-6.14
6,O=[N+]([O-])c1cc([N+](=O)[O-])c(/C=C/c2ccc(Cl)c(Cl)c2)cc1/C=C/c1ccc(Cl)c(Cl)c1,7.35
7,O=C(CCNNC(=O)c1ccncc1)NCc1ccccc1,-0.28
8,COC(=O)N1CCN(Cc2cccc(NC(=O)Nc3ccc(C)nc3)c2F)CC1,57.5
9,Nc1nnc(Sc2ncc([N+](=O)[O-])s2)s1,34.9
10,Cc1c(C)c2c(c(C)c1O)CCC(C)(C)O2,20.7
11,Cc1ccc(-c2csc3ncnc(SCCC(=O)O)c23)cc1,22.2
12,COC(=O)c1ccc(O)cc1,16.3
13,CC(=O)N(O)C/C=C/c1cccc(Oc2ccccc2)c1,9.26
14,O=C(O)[C@H]1C[C@@H](CP(=O)(O)O)CCN1,7.25
15,Nc1ccc(-c2nc3ccc(-c4nc5ccc(N)cc5[nH]4)cc3[nH]2)cc1,61.9
16,Cc1cc(N)c2ccccc2[n+]1CCCCCCCCCC[n+]1c(C)cc(N)c2ccccc21,-8
17,Cc1c(CC(C)(C)C(=O)O)n(Cc2ccc(Cl)cc2)c2ccc(F)cc12,3.54
18,CCC(=O)c1cc(-c2ccc(Cl)cc2)n(-c2ccc(S(N)(=O)=O)cc2)c1C,23.3
19,FC(F)c1nc2ccccc2n1-c1nc(N2CCOCC2)nc(N2CCOCC2)n1,29.1
20,O=S(=O)(O)c1cc(O)ccc1O,-4.71
21,O=C1NC(=O)/C(=C/c2ccc3c(c2)OC(F)(F)O3)S1,0.87
22,CCC(c1ccccc1)c1c(O)c2ccccc2oc1=O (stereo unspecified),16.2

row,SMILES,inhibition [%]
1,O=C(COc1ccc(Cl)cc1)N1CCN(Cc2ccc3c(c2)OCO3)CC1,6.09
2,CCCOC(=O)c1ccc(O)cc1,73
3,O=C(O)C(O)Cc1ccc(O)c(O)c1 (stereo unspecified),15.4
4,Cc1ccc(S(=O)(=O)NC2c3ccccc3Oc3ccccc32)cc1,0.27
5,Nc1nccc(/C=C/c2ccccc2)n1,99.6
6,CCOC(=O)c1c(C)n(C)c2ccc(O)cc12,60.5
7,CCOC(=O)c1cc(C#N)c(N2CCC(C(=O)NS(=O)(=O)Cc3ccccc3)CC2)nc1C,21.9
8,CNC(=O)c1cc2c(cn1)[nH]c1ccccc12,71.2
9,C#Cc1c[nH]c(=O)[nH]c1=O,-6.92
10,CN[C@@H](C)[C@H]1[C@H](O)C[C@@]2(C)[C@@H]3CC[C@H]4C(C)(C)[C@@H](NC)CC[C@@]45C[C@@]35CC[C@]12C,-3.38
11,O=C(O)CCC/C=C\CC1C(O)CC(O)C1/C=C/C(O)COc1cccc(Cl)c1 (racemic),7.35
12,O=C(O)Cc1sc(-c2ccccc2)nc1-c1ccc(Cl)cc1,-4.01
13,O=C(O)CCC(=O)c1ccc(-c2ccccc2)cc1,58.7
14,CC1(C(=O)O)NCCc2cc(O)c(O)cc21 (stereo unspecified),-7.17
15,Cc1cc(-c2ccc(/N=N/c3ccc4c(S(=O)(=O)O)cc(S(=O)(=O)O)c(N)c4c3O)c(C)c2)ccc1/N=N/c1ccc2c(S(=O)(=O)O)cc(S(=O)(=O)O)c(N)c2c1O,80.8
16,CCCCC(=O)O[C@]1(C(=O)CO)CC[C@H]2[C@@H]3CCC4=CC(=O)CC[C@]4(C)[C@H]3[C@@H](O)C[C@@]21C,55.9
17,CCC(=O)NC[C@@H]1C[C@H]1c1cccc2c1CCO2,-8.79
18,Clc1cc(Cl)c(OCC#CI)cc1Cl,4.74
19,COc1ccc2c(c1)N(C[C@H](C)CN(C)C)c1ccccc1S2,14.6
20,N[C@@H](Cc1ccc(B(O)O)cc1)C(=O)O,0.83
21,C[C@]12C=CC(=O)C=C1CC[C@@H]1[C@@H]2[C@@H](O)C[C@@]2(C)[C@H]1CC[C@]2(O)C(=O)CO,1.72
22,O=C(c1ccc(C(=O)N2CCC(N3CCCC3)CC2)c(Nc2ccccc2)c1)N1CCC(N2CCCC2)CC1,28.5

row,SMILES,inhibition [%]
1,CCC/C=C1\OC(=O)C2=C1CCC=C2,39.5
2,CCn1c(=O)/c(=C2\Sc3ccccc3N2C)s/c1=C\c1cccc[n+]1CC,3.58
3,CC(=O)Nc1ccc(S(=O)(=O)Nc2ccc([N+](=O)[O-])cc2)cc1,17.7
4,O=C(/C=C/c1c(C(=O)O)[nH]c2cc(Cl)cc(Cl)c12)Nc1ccccc1,27.4
5,CN1[C@@H]2CC[C@H]1C[C@@H](OC(=O)c1c[nH]c3ccccc13)C2.CN1[C@@H]2CC[C@H]1C[C@H](OC(=O)c1c[nH]c3ccccc13)C2,2.5
6,CC[N+](C)(CC)CCOC(=O)C(O)(c1ccccc1)C1CCCCC1 (stereo unspecified),-2.19
7,COc1cc(C(=O)NS(=O)(=O)c2ccccc2C)ccc1Cc1cn(C)c2ccc(NC(=O)OC3CCCC3)cc12,73.7
8,COc1ccc2c(C)nc(Nc3nc(C)c(C)c(O)n3)nc2c1,20.5
9,O=c1cc(-c2ccccc2)oc2cc(O)c(O)c(O)c12,99.6
10,COc1cc(C[C@@H]2NCCc3cc(O)c(O)cc32)cc(OC)c1OC,3.77
11,CCO/N=C(/C(=O)NC1C(=O)N2C(C(=O)O)=C(Sc3nc(-c4cc[n+](C)cc4)cs3)CS[C@H]12)c1nsc(NP(=O)(O)O)n1 (stereo partly specified),20.6
12,Clc1ccc(N/N=C(\c2ccccc2)c2ccccn2)nc1,25.9
13,CC1=C(/C=C/C(C)=C/C=C/C(C)=C/C=C/C=C(C)/C=C/C=C(C)/C=C/C2=C(C)C(=O)[C@@H](O)CC2(C)C)C(C)(C)C[C@H](O)C1=O,10.4
14,OCc1ccccc1O[C@@H]1O[C@H](CO)[C@@H](O)[C@H](O)[C@H]1O,-9.23
15,CC(C)Nc1cccnc1N1CCN(C(=O)c2cc3cc(NS(C)(=O)=O)ccc3[nH]2)CC1,51.2
16,CCCc1c(OCCCCc2nnn[nH]2)ccc(C(C)=O)c1O,4.66
17,CCOC(=O)c1ccc(C#Cc2ccc3c(c2)C(C)(C)CCS3)nc1,22.8
18,CC(C)C[C@H](NC(=O)CNC(=O)[C@H](Cc1ccc(O)cc1)NC(=O)[C@H](CO)NC(=O)[C@H](Cc1c[nH]c2ccccc12)NC(=O)[C@H](Cc1cnc[nH]1)NC(=O)[C@@H]1CCC(=O)N1)C(=O)N[C@@H](CCCNC(=N)N)C(=O)N1CCC[C@H]1C(=O)NCC(N)=O,18.4
